Inconclusive results are not listed. Activity calls are given as the source filed them. Calls come from the whole dose curve; as a rule, active = well fitted activation curve with a large enough effect; inconclusive = small, poorly fitted or top-dose-only effect; inactive = no such curve, though single readings can be large or run the other way.

A short description of this test: FLuc inhibitory activity for the follow-up compounds in a cell-based assay to assess the activity of miR-21. The settings on record: HeLa miR-21-FLuc reporter, luciferase luminescence, 48 h; series mostly up to 38.3 µM. The source says:
NCGC Assay Overview: Firefly (Photinus pyralis) luciferase is one of the most commonly used transcriptional reporters. It is considered one of the more dynamically responsive reporters - that is, responsive to changes in reporter transcription - as it requires no post-translational modifications and is enzymatically active directly after protein synthesis (Wood, 1998). With no endogenous expression in mammalian cells and without the requirement of external excitation, it offers very little background signal, thus generally providing excellent signal to background for most assays. Previous profiling work to determine the prevalence of compounds that affect FLuc enzymatic activity (PubChem AID 411) identified that ~3% of the MLSMR library (then at ~72K) inhibited FLuc (Auld et al., 2008). […] Of the compounds identified in this profile that inhibited FLuc, 151 compounds were selected for further analysis, in an effort to better understand their mode of inhibiting FLuc. The assay described here was to determine the activity of the compounds in a cell-based firefly luciferase reporter gene assay originally designed to identify antagonists of miR-21. Compounds that inhibit miR-21 or compounds that stabilize FLuc intracellularly are identified as active compounds in the assay.
NCGC Assay Protocol Summary: Reagents: In-house detection reagent: 300mM Tris-HCl, 300mM Trizma base, 300mM MgCl, 1% Triton-X100, 5mM DTT, 500uM Coenzyme A trilithium salt (Sigma #C3019),450uM ATP (Sigma #A7699), 1mM D-luciferin sodium salt monohydrate (Biosynth #L8240) HeLa cells stably expressing firefly luciferase (FLuc) under the control of a CMV promoter (upstream) and a miR-21 binding sequence directly downstream of the gene. These cells endogenously express miR-21. Control compounds used were two known firefly luciferase inhibitors (3-(5-(3-chlorophenyl)-1,2,4-oxadiazol-3-yl)benzoic acid and 5-(2-fluorophenyl)-3-phenyl-1,2,4-oxadiazole), and DMSO. Assay Summary: 6uL of HeLa miR-21-FLuc cells in assay buffer (DMEM, Invitrogen #21063-029; 10% FBS, HyClone #SH30071.03) were dispensed at 2000cells/well (3.3 x 10^5 cells/mL) into Greiner solid-white TC-treated 1536-well plates using a Multidrop Combi (Thermo Fisher Scientific). Plates were incubated for one hour at 37 degree Celsius, 95% humidity, 5% CO2. These assay plates were then treated with 23nL of compound or DMSO using a Kalypsys pin tool, which allows for delivery of a 12-point titration of each compound to the assay plate, with a final compound concentration ranging from approximately ~38uM to 0.2nM. Assay plates were then incubated for 48 hours. After incubation, plates were allowed to come to RT for one hour prior to delivery of 3uL of 3X luciferase detection reagent. After a 15 minute incubation to allow for cell lysis, luciferase activity was measured using a ViewLux CCD imager (PerkinElmer), with an average exposure time of 2-12 seconds.
As for `C/C(=N\NC(=O)c1ccccc1NC(=O)c1ccc(Cl)cc1)c1ccncc1`, the Potency is 0.0449 µM (active). The value for `CCOc1ccc2nc(NC(=O)Cc3cccs3)sc2c1` was 3.56 µM (active); that for `CC(C)C(=O)Nc1cccc(C(=O)Nc2ccccc2C(=O)O)c1` was “inactive”; that for `c1ccc2sc(-c3ccc4c(c3)OCO4)nc2c1` was 0.225 µM (active). With `O=C(Nc1ccccc1C(=O)O)c1ccc(NC(=O)C2CC2)cc1`, the Potency entry is “inactive”. For the compound `CCc1noc(C)c1C(=O)Nc1nc2ccc(OC)cc2s1`, the Potency was 12.6 µM (active). `Cc1c(NC(=O)c2cccs2)cccc1-c1nc2ccccc2s1`: the Potency was 20 µM (active). The value for `COc1ccc2nc(NC(=O)c3cccs3)sc2c1` was 10 µM (active).

In the case of `Cc1ccc(C(=O)Nc2ccc(C(=O)O)cc2)cc1S(=O)(=O)NCc1ccccc1`, the Potency result was “inactive”. As to `CCOc1ccc(C(=O)Nc2ccccc2C(=O)O)cc1`, the Potency was 1.13 µM (active).

As to `O=C(O)c1ccc(NC(=O)c2cc(S(=O)(=O)N3CCCCC3)c(Cl)cc2Cl)cc1`, the Potency result was “inactive”. Turning to `CN(C)S(=O)(=O)c1ccc(C(=O)Nc2cccc(C(=O)O)c2)cc1`, the Potency result is “inactive”. The value for `Oc1ccc(-c2nc3ccccc3s2)c(O)c1` was 11.3 µM (active).

On to `COc1ccc(NS(=O)(=O)c2cccc(C(=O)Nc3ccccc3C(=O)O)c2)cc1`, for which the Potency entry was “inactive”. Take `Cc1cccc(C(=O)Nc2ccc(-c3nc4ccccc4s3)cc2Cl)c1`: the Potency is 12.6 µM (active). The value for `Cc1ccc(C(=O)O/N=C(\N)c2ccccn2)c(Cl)c1` was 0.0318 µM (active); that for `COc1ccc2nc(NC(=O)CCc3ccc(OC)c(OC)c3)sc2c1` was 12.6 µM (active). The value for `COc1ccc2nc(NC(=O)c3cccc(S(=O)(=O)N4CCOCC4)c3)sc2c1` was 7.11 µM (active); that for `O=C(O)c1cccc(NC(=O)c2ccc(S(=O)(=O)c3ccccc3)cc2)c1` was “inactive”; that for `CCOc1c(Cl)cc(C(=O)Nc2ccccc2C(=O)O)cc1Cl` was 5.04 µM (active). The value for `O=C(O)c1cccc(NC(=O)c2ccc(Cl)c(S(=O)(=O)N3CCCCCC3)c2)c1` was 0.634 µM (active); that for `O=C(Nc1ccccc1C(=O)O)c1cccc(S(=O)(=O)Nc2ccc(Br)cc2)c1` was “inactive”. On to `CC(C)(C)C(=O)Nc1ccc(-c2nc3ccccc3s2)cc1`, for which the Potency result was “inactive”. The same measure for `Nc1ccc(-c2nc3cc(N)ccc3s2)cc1`: 2.25 µM (active); for `CCOc1ccc2nc(NC(=O)c3cc([N+](=O)[O-])ccc3N3CCOCC3)sc2c1`: 5.04 µM (active). The same measure for `O=C(Nc1c(Cl)cc(Cl)cc1-c1nc2ccccc2s1)c1ccc(Br)o1`: 12.6 µM (active); for `O=C(O)c1ccc(NC(=O)c2cccc(C(=O)Nc3ccc(C(=O)O)cc3)c2)cc1`: “inactive”. Take `COc1cc(OC)cc(C(=O)Nc2ccc(-c3nc4ccccc4s3)c(C)c2)c1`: the Potency was 11.3 µM (active).

As to `CCOc1ccc2nc(NC(=O)c3ccccn3)sc2c1`, the Potency was 0.0565 µM (active). With `Cc1ccc(C(=O)Nc2cccc(C(=O)O)c2)cc1S(=O)(=O)N1CCCCC1`, the Potency was 0.565 µM (active).

For `O=C(O)c1cccc(NC(=O)c2ccccc2NC(=O)c2ccccc2F)c1`, the Potency entry is “inactive”.

Take `O=C(Nc1ccccc1C(=O)O)c1ccc(NC(=O)C2CCCCC2)cc1`: the Potency entry was “inactive”. As for `COc1ccc2nc(NC(=O)c3nc(S(=O)(=O)Cc4ccc(C)cc4)ncc3Cl)sc2c1`, the Potency is 2.52 µM (active). The same measure for `Cc1ccc(C(=O)O/N=C(\N)c2ccccn2)cc1`: 0.2 µM (active); for `O=C(Nc1ccccc1C(=O)O)c1cccc(C(=O)Nc2ccccc2C(=O)O)c1`: “inactive”. Consider `Cc1ccc(S(=O)(=O)N2CCN(C(=O)c3ccccc3-c3nc4ccccc4s3)CC2)c(C)c1`, for which the Potency was 20 µM (active). The value for `CCn1c(C)nc2cc(-c3nc4n(n3)Cc3ccccc3-4)ccc21` was 0.1 µM (active); that for `Cc1c(C)c2ccc(OCC(=O)Nc3ccccn3)c(C)c2oc1=O` was 0.0056 µM (active); that for `O=C(O)c1cccc(NC(=O)c2cccc(S(=O)(=O)N3CCc4ccccc4C3)c2)c1` was “inactive”. The same measure for `O=C(Nc1ccccc1C(=O)O)c1cccc(NC(=O)c2ccc(Br)o2)c1`: “inactive”.

(Values after PubChem BioAssay AID602477 (National Center for Advancing Translational Sciences (NCATS), 2012).)
